Pol iota inh – DNA polymerase iota (human) inhibition; actives 1% (n = 390,000); Potency, µM (top dose mostly 115 µM), most hits filed as inhibitors; Q9UNA4; AID 588590; Pol iota fluorescent replication assay, 10 min
Target sequence (Q9UNA4 whole entry, looked up): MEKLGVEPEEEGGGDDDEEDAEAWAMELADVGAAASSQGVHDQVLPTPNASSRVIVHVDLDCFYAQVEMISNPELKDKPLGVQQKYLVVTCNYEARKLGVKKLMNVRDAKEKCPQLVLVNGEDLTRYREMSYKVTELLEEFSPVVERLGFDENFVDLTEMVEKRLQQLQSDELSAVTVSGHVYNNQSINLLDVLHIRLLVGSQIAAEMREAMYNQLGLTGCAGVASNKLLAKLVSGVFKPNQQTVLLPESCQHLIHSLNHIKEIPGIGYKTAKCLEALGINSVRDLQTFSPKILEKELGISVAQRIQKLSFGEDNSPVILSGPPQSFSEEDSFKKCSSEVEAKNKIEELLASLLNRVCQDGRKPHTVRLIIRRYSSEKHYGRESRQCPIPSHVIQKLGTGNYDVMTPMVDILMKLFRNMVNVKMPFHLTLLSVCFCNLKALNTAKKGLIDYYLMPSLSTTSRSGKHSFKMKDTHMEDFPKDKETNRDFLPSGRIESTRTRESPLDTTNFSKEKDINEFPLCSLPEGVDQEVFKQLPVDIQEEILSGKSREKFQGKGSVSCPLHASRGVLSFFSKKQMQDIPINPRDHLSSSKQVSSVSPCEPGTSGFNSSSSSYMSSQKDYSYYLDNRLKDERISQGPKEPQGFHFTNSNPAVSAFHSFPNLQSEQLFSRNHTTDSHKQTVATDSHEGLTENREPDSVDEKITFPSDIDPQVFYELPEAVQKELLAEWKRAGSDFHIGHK
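Pol iota at 10 nM preincubated 15 min with compounds at room temperature; reaction started with fluorescent substrate, 50 nM final. Fluorescence read kinetically at 0 and 10 min; buffer-only wells as negative control.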
APEX1 inh – inhibitors of human APE1 endonuclease; recombinant APE1, TAMRA/BHQ-2 abasic DNA cleavage fluorescence; P27695; AID 2517; actives 0.35% (n = 350,000); Potency, µM (highest dose often 65.8 µM), actives largely listed as inhibitors; also: nearly all actives have a fitted effect of over 55% in size
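Enzyme (0.75 nM final) and test compound are incubated 15 min at room temperature before adding 50 nM quenched THF abasic-site duplex. Cleavage dequenches TAMRA, followed at 525/598 nm over three reads one minute apart.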
Pol kappa inh – DNA polymerase kappa (human) inhibition; Potency, µM (top dose mostly 107 µM), most hits filed as inhibitors; actives 0.53% (n = 400,000); Q9UBT6; purified Pol kappa, fluorescent DNA synthesis assay, 10 min
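50 nM final substrate added after 15 min RT preincubation of 10 nM Pol kappa with compound; fluorescence read at 0 and 10 min.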
POLH inh – DNA polymerase eta (human) inhibition. Potency, µM (titrated, usually from 114 µM), actives largely listed as inhibitors. AID 588591. recombinant Pol eta, fluorescent DNA replication assay. actives 1.2% (n = 390,000). Q9Y253
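Fluorescent replication assay: 50 nM final substrate added after a 15 min room-temperature compound preincubation with 10 nM enzyme. Signal taken at 0 min and again at 10 min.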
GLS inh – blocks human kidney-isoform glutaminase activity | O94925 | GLS enzymatic activity, qHTS titration | Potency, µM (top dose mostly 45.5 µM), hits mostly inhibitors | actives 0.21% (n = 410,000) | AID 624170
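Read-out is an Amplex red fluorescence increase coupled through glutamate oxidase and HRP, measured before and after 30 min room-temperature incubation. hKGA is in 45 mM KH2PO4 (pH 8.2) with 0.02% Tween-20; glutamine added as 1mM solution.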
Pol beta inh – DNA polymerase beta (human) inhibition; P06746; Pol beta primer extension/strand displacement, fluorescence kinetic; Potency, µM (series often up to 114 µM), actives largely listed as inhibitors; actives 1.3% (n = 340,000)
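Pol beta (10 nM) and compounds were preincubated 15 min at room temperature, then 50 nM substrate (final) started primer extension/strand displacement. Reads were taken at 0 and 10 min; concentration-response data were fitted to a four-parameter Hill equation.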
Each line names hits and unclear results; the compound was inactive in the other large screens; ! = not confirmed by another sample. This is a sample that favours compounds with a hit; in the whole collection about 2.4% have one here. Calls follow the shape of the dose curve; as a rule, active = well fitted curve in the direction sought with a large enough effect; inconclusive = small, poorly fitted or top-dose-only effect, or another doubt; inactive = no such curve, though single readings can be large; an effect the other way counts as inactive or inconclusive.

Cn1cccc1CC(=O)N/N=C\c1c2ccccc2cc2ccccc12	Pol iota inh inconclusive
COc1ccc([N+](=O)[O-])c(S(=O)(=O)c2ccccc2)n1	Pol iota inh 14.1µM
COC(=O)CCC(=O)OC1(C)C(=O)C=C2C=C(C3CC3)N(CCc3c[nH]c4ccccc34)C=C2C1=O (stereo unspecified)	Pol iota inh inconclusive
Cc1cccc(N2C(=O)CSC2c2cccnc2)c1 (stereo unspecified)	Pol beta inh 100µM
N#C/C(=C(/O)COC(=O)CCc1ccc(S(=O)(=O)N2CCOCC2)cc1)c1nc2ccccc2[nH]1	POLH inh 14.1µM, Pol beta inh 35.5µM
CC(=O)Cc1cc(=O)c2c(C)cc(O)c(C3OC(CO)C(O)C(O)C3O)c2o1 (stereo unspecified)	APEX1 inh inconclusive
CCCCn1c(=O)c2ccccc2n2c(=S)[nH]nc12	GLS inh 13µM
Cc1cc(-c2sccc2Br)nc(-n2cccc2)n1	Pol iota inh inconclusive, Pol kappa inh 79.4µM
CN(C1CCS(=O)(=O)C1)S(=O)(=O)c1cccs1 (stereo unspecified)	none (no result: Pol beta inh)
CCn1c(SCC(=O)c2c(N)n(C)c(=O)n(C)c2=O)nc2sc(C)c(C)c2c1=O	none (no result: Pol iota inh, Pol kappa inh, POLH inh, GLS inh)
NC(=O)CN1CCN(C(=O)NC2CCCCC2)CC1	Pol beta inh 31.6µM
C=C/C(C)=C/CC1C(=C)CCC2C(C)(C(=O)O)CCCC12C (stereo unspecified)	Pol iota inh inconclusive, APEX1 inh inconclusive, Pol kappa inh 16µM, POLH inh 7.1µM, GLS inh inconclusive, Pol beta inh inconclusive
CCOc1ccc(CCNC(=O)c2ccc(Cl)c(S(=O)(=O)N3CCOCC3)c2)cc1OCC	Pol iota inh inconclusive, APEX1 inh inconclusive, POLH inh inconclusive (no result: Pol beta inh)
O=[N+]([O-])c1cc2oc3c(c2c(C=NCc2ccncc2)c1O)CCCC3	Pol iota inh inconclusive, Pol kappa inh inconclusive, POLH inh inconclusive, GLS inh inconclusive, Pol beta inh 17.8µM
CCn1c(NCc2ccc(N(C)C)cc2)nc2ccccc21	none
COc1c2ccc(OCC/C(C)=C/C(=O)C=C(C)C)cc2nc2occc12	Pol iota inh inconclusive, POLH inh 45µM (no result: Pol beta inh)
CCc1nnc(NS(=O)(=O)c2ccc(N/C=C/C(=O)c3ccc(OC)cc3)cc2)s1	none
Cc1ccc(-c2nn3c(C)nnc3s2)cc1NC(=O)c1ccc(-c2cccc(Cl)c2)o1	Pol iota inh 32µM, POLH inh inconclusive, Pol beta inh 7.1µM
Cc1ccc2occ(CC(=O)Nc3nnc(C(C)C)s3)c2c1	Pol iota inh 79.4µM (no result: APEX1 inh)
CC(=C\c1ccccc1)/C=C1/SC(=S)N(CCCC(=O)O)C1=O	Pol iota inh 25.1µM, POLH inh 25.1µM, GLS inh inconclusive
COc1ccc(C(=O)CSc2nc(C)cc(=O)[nH]2)cc1	none
CC[n+]1c(/C=C/c2ccc(N(C)C)cc2)ccc2ccccc21	POLH inh inconclusive, Pol beta inh 28µM
Cc1ccc2c(c1C)NC(C(=O)O)C1CC=CC21 (stereo unspecified)	Pol iota inh inconclusive, APEX1 inh inconclusive, Pol kappa inh 3.2µM, POLH inh 3.5µM, GLS inh inconclusive, Pol beta inh 2.5µM
O=C1c2c(O)cccc2Cc2cccc(O)c21	APEX1 inh inconclusive, Pol kappa inh 22µM! (no result: Pol beta inh)
CCOc1ccc(N(C(C)C(=O)Nc2cccnc2)S(C)(=O)=O)cc1 (stereo unspecified)	none
O=C(CSc1ccccn1)Nc1ccc(N2CCOCC2)cc1	none
CCOC(=O)C1=C(C)Nc2ccccc2N/C1=N\S(=O)(=O)c1cc(C(=O)O)ccc1Cl	Pol iota inh inconclusive, POLH inh 35.5µM, GLS inh inconclusive (no result: Pol beta inh)
CCOc1ccc(Br)cc1C1=NN(C(C)=O)C(c2ccc([N+](=O)[O-])s2)O1 (stereo unspecified)	Pol iota inh 50.1µM, POLH inh 50.1µM, Pol beta inh 17.8µM
CCOc1cccc(/C(O)=C2/C(=O)C(=O)N(CCOC)C2c2ccco2)c1 (stereo unspecified)	Pol iota inh inconclusive, POLH inh inconclusive, Pol beta inh 79.4µM
CCOC(=O)c1cc2c(=O)n3ccccc3nc2n(Cc2ccco2)c1=NC(=O)c1cccc(OC)c1	none
Cc1ccccc1NC(=O)C(=Cc1ccc(C(=O)O)cc1)C(=O)Nc1ccccc1C	Pol iota inh inconclusive, POLH inh 56.2µM
CCOC(=O)c1ccc(S(=O)(=O)N2CCC(C(=O)N3CCN(c4ccccc4OC)CC3)CC2)cc1	Pol kappa inh inconclusive (no result: APEX1 inh, Pol beta inh)
C=CCN1C(=O)/C(=C\c2ccc(OC(=O)c3ccco3)c(OC)c2)SC1=S	none
Cc1ccccc1NS(=O)(=O)c1csc(C(N)=O)c1	Pol iota inh inconclusive
C(=C\c1ccccc1)/CSc1ccccn1	none
OCCNc1nc2ccccc2nc1NCCO	APEX1 inh inconclusive
COc1cc(CCc2ccccc2)c(C(=O)O)c(O)c1CC=C(C)C	none (no result: APEX1 inh, Pol beta inh)
O=C(N/N=C/c1cccc([N+](=O)[O-])c1)c1nc2ccccc2c(=O)[nH]1	none
CCC1C/C(=C\c2cccnc2)C(=O)/C(=C/c2cccnc2)C1 (stereo unspecified)	Pol iota inh 22µM, POLH inh 11µM
c1ccc(C2CN3CCSC3=N2)cc1 (stereo unspecified)	none
CCCCN1C(=O)c2ccc(C(=O)Nc3ccccc3N3CCOCC3)cc2C1=O	none
N#C/C(=C(/O)COC(=O)c1ccc(Cl)c(S(=O)(=O)N2CCOCC2)c1)c1nc2ccccc2[nH]1	none
O=C(Nc1cccc(C(=O)OCc2cc(=O)n3c4c(sc3n2)CCCC4)c1)c1ccccc1	none (no result: APEX1 inh)
Oc1ccc(F)cc1-c1cc(-c2ccc3c(c2)OCCO3)n[nH]1	none
CCOC(=O)NC(=O)CSc1nc2ccccc2[nH]1	APEX1 inh inconclusive, Pol beta inh 50µM
Cc1ccccc1NC(=O)COC(=O)c1c(-c2ccccc2)noc1C	none (no result: Pol beta inh)
Cc1noc(NS(=O)(=O)c2ccc(NC(=O)c3ccc(N4C(=O)c5ccccc5C4=O)cc3)cc2)c1C	Pol iota inh inconclusive, APEX1 inh inconclusive, Pol kappa inh inconclusive, POLH inh 79.4µM, Pol beta inh 35.5µM
COc1ccc(-c2nnc(SCC(=O)Nc3cccc(F)c3)s2)cc1	Pol beta inh 35.5µM (no result: APEX1 inh)
O=C(CCn1c(=O)c2cccn2c2ccc(F)cc21)NCc1ccccc1F	none (no result: APEX1 inh)
O=C(O)/C=C/C(=O)Nc1ccc(Oc2ccc(NC(=O)/C=C/C(=O)O)cc2)cc1	APEX1 inh inconclusive, Pol beta inh 40µM (no result: Pol iota inh, Pol kappa inh, POLH inh, GLS inh)

From PubChem
